Compound activity: PubChem BioAssay, National Center for Advancing Translational Sciences (NCATS)
WRN helicase inh: inhibitors of human WRN helicase; Q14191; WRN helicase unwinding, fluorescent forked duplex, kinetic; Potency, µM (series often up to 114 µM), actives largely listed as inhibitors; actives 0.46% (n = 360,000); AID 651768; further: nearly all actives have a fitted effect of over 55% in size
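Screening of the MLSMR collection measured strand separation of a quenched forked DNA duplex (100 nM) by 20 nM WRN with 2 mM ATP, all final. Compounds were preincubated with enzyme 15 min at room temperature.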
POLI inh: blocks human DNA polymerase iota activity; Pol iota fluorescent replication assay, 10 min; Potency, µM (titrated, usually from 115 µM), hits mostly inhibitors; actives 1% (n = 390,000)
Target sequence (Q9UNA4 whole entry, looked up): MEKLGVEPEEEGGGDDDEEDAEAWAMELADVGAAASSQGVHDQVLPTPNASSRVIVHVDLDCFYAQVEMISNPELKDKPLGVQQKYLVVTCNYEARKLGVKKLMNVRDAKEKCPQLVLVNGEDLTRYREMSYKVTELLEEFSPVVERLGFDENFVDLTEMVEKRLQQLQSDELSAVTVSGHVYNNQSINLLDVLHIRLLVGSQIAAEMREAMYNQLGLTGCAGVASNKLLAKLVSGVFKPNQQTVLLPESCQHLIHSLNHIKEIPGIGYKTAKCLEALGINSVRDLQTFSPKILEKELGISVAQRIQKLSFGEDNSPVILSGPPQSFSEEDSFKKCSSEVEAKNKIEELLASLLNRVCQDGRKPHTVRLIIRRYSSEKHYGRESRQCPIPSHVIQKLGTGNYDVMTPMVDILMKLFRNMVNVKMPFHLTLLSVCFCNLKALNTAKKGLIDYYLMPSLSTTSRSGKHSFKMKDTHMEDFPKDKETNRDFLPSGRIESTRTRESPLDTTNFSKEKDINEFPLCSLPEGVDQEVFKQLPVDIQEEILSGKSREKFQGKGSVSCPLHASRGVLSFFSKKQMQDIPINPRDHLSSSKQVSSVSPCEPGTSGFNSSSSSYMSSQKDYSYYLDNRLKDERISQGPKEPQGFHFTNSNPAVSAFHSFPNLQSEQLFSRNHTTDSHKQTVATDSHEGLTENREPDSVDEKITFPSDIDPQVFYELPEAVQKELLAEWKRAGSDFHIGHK
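Pol iota at 10 nM preincubated 15 min with compounds at room temperature; reaction started with fluorescent substrate, 50 nM final. Fluorescence read kinetically at 0 and 10 min; buffer-only wells as negative control.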
POLB inh: inhibitors of human DNA polymerase beta; Pol beta primer extension/strand displacement, fluorescence kinetic; Potency, µM (doses to about 114 µM), hits mostly inhibitors; actives 1.3% (n = 340,000); AID 485314
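Kinetic readout of DNA synthesis with strand displacement by Pol beta. Compound and 10 nM enzyme sit 15 min at room temperature; 50 nM substrate starts the reaction, read immediately and at 10 min.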
Pol eta inh: blocks human DNA polymerase eta activity; recombinant Pol eta, fluorescent DNA replication assay; Potency, µM (series often up to 114 µM), usual class: inhibitors; actives 1.2% (n = 390,000); AID 588591
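Pol eta (10 nM) was preincubated with compounds for 15 min at room temperature, after which fluorescent replication substrate (50 nM final) was added to start the reaction. Fluorescence was read kinetically at 0 and 10 min.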
Pol kappa inh: DNA polymerase kappa (human) inhibition. actives 0.53% (n = 400,000). Potency, µM (top dose mostly 107 µM), most hits filed as inhibitors. Q9UBT6. AID 588579. purified Pol kappa, fluorescent DNA synthesis assay, 10 min
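Here, compound and 10 nM enzyme are combined for 15 min at room temperature; adding 50 nM substrate (final) starts DNA synthesis, tracked by fluorescence at 0 and 10 min against buffer-only wells.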
PI5P4K alpha inh: inhibitors of human PI5P4K alpha; P48426; PI5P4Kalpha enzyme, ADP-Glo luminescence, 60 min; hits give low values; max response, %; actives 1.2% (n = 330,000); AID 652105; active means max response of -50% or lower; inconclusive means between -30% and -50%; inactive means -30% or higher; further: value at the top dose of about 77 µM
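qHTS, 1536-well: enzyme/substrate mix, compound by pin tool, 5 microM ATP final; RT 60 min; ADP-Glo reagents 1 (45 min) then 2 (30 min); luminescence.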
Each line names hits and unclear results; the compound was inactive in the other large screens. Sampled rows, rich in hits. Any-hit rate of the full collection: about 2.8%. Unless noted, the call rests on the fitted dose curve; in most records, active means well fitted curve in the direction sought with a large enough effect; inconclusive means small, poorly fitted or top-dose-only effect, or another doubt; inactive means no such curve, though single readings can be large; an effect the other way counts as inactive or inconclusive.

CCN(CCC(=O)O)c1ccccc1	none
O=C1N/C(=N/S(=O)(=O)c2ccccc2)S/C1=C/c1cccnc1	POLI inh inconclusive, Pol eta inh inconclusive, PI5P4K alpha inh -57.0
C=CCn1c2ccccc2c(=O)c2cc(C#Cc3ccsc3)ccc21	POLB inh 5µM (no result: WRN helicase inh, POLI inh, Pol eta inh, Pol kappa inh, PI5P4K alpha inh)
COc1ccc(/C=N/Nc2cc(C)nc3ccccc23)cc1	WRN helicase inh inconclusive, POLI inh inconclusive, POLB inh 79.4µM, Pol eta inh inconclusive
CCOc1ccc(Cl)cc1-c1cc(C(=O)NC2CCCCC2)[nH]n1	none (no result: POLI inh, POLB inh, Pol eta inh, Pol kappa inh)
CC(=O)O[C@@H]1[C@@H](O)CN[C@@H]1Cc1ccccc1	none (no result: WRN helicase inh, POLB inh, Pol eta inh, PI5P4K alpha inh)
CCN1C(=O)CC(c2ccccc2)CC1=O	POLI inh 79µM (no result: POLB inh)
CCOc1ccc2nc(NC3=NC(c4ccc(OC)cc4)CC(=O)N3)nc(C)c2c1 (centres undefined)	WRN helicase inh 50µM (no result: PI5P4K alpha inh)
O=C(CSc1nc2ccccc2[nH]1)N1CCCCC1	none (no result: PI5P4K alpha inh)
O=C(NN=C1CCCC1)c1cc(O)cc(O)c1	POLI inh 35.5µM, POLB inh 20µM, Pol eta inh 50.1µM, Pol kappa inh inconclusive, PI5P4K alpha inh -79.5
COC(=O)C1=C(C)N(CCCC(=O)O)C(=O)NC1c1ccc(C#N)cc1 (centres undefined)	POLI inh 14µM, PI5P4K alpha inh -63 (no result: POLB inh)
Cc1cccc(OCCn2nnc3sc4c(c3c2=O)CCCC4)c1	POLI inh inconclusive, POLB inh 20µM (no result: WRN helicase inh, Pol eta inh, PI5P4K alpha inh)
COc1ccc(N=Cc2oc3ccc4ccccc4c3c2O)cc1	POLI inh inconclusive, POLB inh 11µM
CC(C)Cn1c(SCC(=O)Nc2cc(Cl)c(Cl)cc2Cl)nc(O)cc1=O	none (no result: POLB inh)
O=C(Cc1ccccc1)N/N=C/c1ccc(OCC(=O)Nc2ccccc2)cc1	POLB inh 28µM, Pol eta inh inconclusive
Cc1coc2c1C(=O)C(=O)c1c-2ccc2c1CCCC2(C)C	POLI inh inconclusive, POLB inh 22.4µM, Pol eta inh 89.1µM, Pol kappa inh inconclusive, PI5P4K alpha inh -52.0
NC1C(N)C(N)C1N (centres undefined)	none (no result: WRN helicase inh, POLB inh, Pol eta inh, PI5P4K alpha inh)
O=Cc1ccc(-c2ccccc2OC(F)(F)F)o1	none
Cc1nc(NC(=O)/C=C/c2ccco2)sc1C	POLI inh inconclusive, POLB inh inconclusive, Pol eta inh inconclusive, PI5P4K alpha inh inconclusive
CC1Cc2ccccc2N1S(=O)(=O)c1nnc(NC(=O)c2ccccc2)s1 (centres undefined)	none (no result: WRN helicase inh, PI5P4K alpha inh)
C=CC(C)(O)CC/C=C(\C)CCC=C(C)C (centres undefined)	none (no result: WRN helicase inh, POLI inh, POLB inh, Pol eta inh, PI5P4K alpha inh)
CC(/C=C1\SC(=O)N(CCCC(=O)O)C1=O)=C\c1ccccc1	none
Cc1ccc(OCCCCn2nnc3sc4c(c3c2=O)CCCC4)cc1	none (no result: WRN helicase inh, Pol eta inh, PI5P4K alpha inh)
Cc1cc(C)c2c(CC(=O)Nc3ccccc3C(F)(F)F)coc2c1	none (no result: WRN helicase inh, PI5P4K alpha inh)
O=C(CC1CCCCC1)N1CCCC(c2nc(-c3ccc(S(=O)(=O)N4CCCC4)cc3)no2)C1 (centres undefined)	POLI inh inconclusive, POLB inh 35.5µM, Pol eta inh inconclusive (no result: PI5P4K alpha inh)
CCc1ccc(NC(=O)NNC(=O)c2cc3ccccc3cc2O)cc1	POLI inh inconclusive, POLB inh inconclusive, Pol kappa inh inconclusive
COc1ccc(-c2nc(SCC(=O)NCc3nc4ccccc4n3C)n3[nH]c(=O)cc3n2)cc1	POLI inh inconclusive (no result: WRN helicase inh, PI5P4K alpha inh)
O=c1c2c([nH]c3ccccc13)C(=C1CCCC1)CC2	WRN helicase inh 50µM, POLI inh inconclusive, POLB inh 32µM, Pol eta inh 20µM, Pol kappa inh 40µM, PI5P4K alpha inh -52
O=c1ccsc2ccccc12	none (no result: POLB inh)
CCCC1=C/C(=C/c2ccc(-c3ccccc3OC)o2)C(=O)O1	POLI inh inconclusive, POLB inh inconclusive, Pol eta inh 25µM, PI5P4K alpha inh inconclusive
Cc1ccc(OCC(=O)Nc2ccccc2C(=O)OCc2cc(=O)n3ccsc3n2)cc1	POLB inh 2.82µM, Pol eta inh inconclusive (no result: WRN helicase inh, PI5P4K alpha inh)
NNC(=O)c1cc(O)c(O)c(O)c1	POLI inh inconclusive, POLB inh 3.2µM, Pol kappa inh 56µM
Cc1ccc(S(=O)(=O)N2[C@@H](c3ccc(Cl)cc3)C(C(=O)O)=CC[C@H]2c2ccc(Cl)c(Cl)c2)cc1	POLI inh inconclusive, Pol eta inh 89.1µM (no result: POLB inh)
C[C@@H]1[C@@H](Sc2ccccc2)CC(=O)O[C@@H]1c1ccc(-c2ccccc2)cc1	POLI inh inconclusive (no result: POLB inh)
CCn1c(CSc2nc3ccccc3s2)nnc1SCC(=O)c1ccc(Cl)cc1	WRN helicase inh 79µM, PI5P4K alpha inh -51
CC(=O)n1cc(/C=N/NC(=O)c2ccc([N+](=O)[O-])cc2)c2ccccc21	POLB inh inconclusive, Pol eta inh inconclusive
O=C(Nc1cccc(C(F)(F)F)c1)c1ccc2nc(-c3ccco3)c(-c3ccco3)nc2c1	WRN helicase inh 25.1µM, POLI inh 15.8µM, POLB inh 10µM, Pol eta inh 8.91µM, Pol kappa inh 44.7µM, PI5P4K alpha inh -101.8
CCOc1ccc(CCNC(=O)CSc2nnnn2-c2ccccc2)cc1OCC	none (no result: WRN helicase inh, PI5P4K alpha inh)
CC1CCCC(C)N1C(=O)COC(=O)/C=C/c1ccc(Br)o1 (centres undefined)	WRN helicase inh inconclusive, POLI inh 22.4µM, Pol eta inh 22.4µM, Pol kappa inh inconclusive, PI5P4K alpha inh inconclusive (no result: POLB inh)
Cc1cc2c(N)cccc2nn1	WRN helicase inh inconclusive, POLI inh 5.6µM, POLB inh 22µM, Pol kappa inh 89µM, PI5P4K alpha inh inconclusive
O=C(O/N=C1/CCCc2occc21)c1ccc(F)cc1	PI5P4K alpha inh -58.2
O=C(O)c1c2c(nc3ccccc13)CCCC2	none (no result: WRN helicase inh, POLB inh, Pol eta inh, PI5P4K alpha inh)
COc1ccc(C2c3c(n(C)c4ccccc34)C(=O)N2CC(=O)Nc2ccccc2F)cc1 (centres undefined)	POLI inh inconclusive (no result: WRN helicase inh, PI5P4K alpha inh)
Cc1cccc(NC(=O)N2CCC(N3CCN(Cc4ccccc4)C(=O)C3=O)CC2)c1C	none (no result: WRN helicase inh, PI5P4K alpha inh)
O=C(Nc1ccc2c(c1)OCCO2)C1C(c2ccccc2)=Nc2ccccc2N1C(=O)c1cccnc1 (centres undefined)	none (no result: POLI inh, POLB inh, Pol eta inh, Pol kappa inh)
Cc1[nH][nH]c(=O)c1C(c1c(C)[nH][nH]c1=O)c1cn(Cc2cccc3ccccc23)c2ccccc12	Pol eta inh inconclusive, PI5P4K alpha inh inconclusive
Cc1cc(C)c(S(=O)(=O)ON2C(=O)c3ccccc3C2=O)cc1C	WRN helicase inh 35µM
COc1cc(-c2nnc(SCC(=O)c3ccccc3)o2)cc(OC)c1OC	none (no result: PI5P4K alpha inh)
